Dicer processing: inhibitors of Dicer pre-microRNA processing, primary screen, biochemical, cat-ELCCA, chemiluminescence | 47,000 compounds, 6% hits | z-score at 25 µM | cat-ELCCA pre-miR-21 Dicer processing; active compounds read high | Endoribonuclease Dicer (Homo sapiens), Q9UPY3; in the data active = z-score above about 3, passing the limit was not always enough;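 also: plate controls were vehicle for no effect and no enzyme for full effect; higher signal means more uncleaved substrate so more Dicer inhibition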
An asterisk follows results filed as active. The sample as a whole holds a higher share of hits than the screen did.

SMILES | Dicer processing
COc1ccc(-c2cc(C(F)(F)F)nc(SCC(=O)N(C)Cc3cnn(C)c3)n2)cc1OC | -0.06
Cc1ccc(CN2C(=O)c3oc4ccc(F)cc4c(=O)c3C2c2ccc(O)cc2)cc1 (stereo not given) | 0.85
CCN1C(=O)C2(/C(=C(/O)c3ccc(OC)c(C)c3)C(=O)C(=O)N2CCN(C)C)c2ccccc21 (stereo not given) | -4
CC(C)c1ccc(N2C=Nc3ccc(C(C)C)cc3C2)cc1 | 0.31
CN(C)c1ccc(C(=O)CC2(O)C(=O)N(Cc3ccccc3)c3ccccc32)cc1 (stereo not given) | 1.1
O=C(c1nn2c(c1Cl)NC(c1ccc(Br)cc1)CC2C(F)(F)F)N1CCCCC1 (stereo not given) | -1.3
O=C(CSC1CC(=O)N(c2ccc(Br)cc2)C1=O)Nc1ccc(Cl)cc1 (stereo not given) | -1.1
O=C(CSc1ccc(C(F)(F)F)cn1)c1ccc(Cl)cc1 | 1
CCCCCOC(=O)C1=C(C)NC2=C(C(=O)CCC2)C1c1ccc(OC)c(OC)c1 (stereo not given) | -0.68
Cc1ccc(F)cc1NC(=O)Nc1cc(C(C)(C)C)nn1C | 4*
CSc1ccc(C2c3c(oc4ccc(C)cc4c3=O)C(=O)N2c2ccccn2)cc1 (stereo not given) | -0.25
CN(C)/C=N/S(=O)(=O)c1cc(Cl)c(Oc2ccc([N+](=O)[O-])cc2)c(Cl)c1 | -0.86
CC1=C(C#N)C(c2sc3ccccc3c2C)C2=C(CCCC2=O)N1 (stereo not given) | -1.1
Cn1c(=O)c2c(ncn2CC(O)Cn2cnc3c2c(=O)n(C)c(=O)n3C)n(C)c1=O | -1.3
N#Cc1c(SCc2ccc(Cl)cc2)nsc1SCc1ccc(Cl)cc1 | -1
O=C(NN1CC(=O)N(c2cc(Cl)cc(Cl)c2)CC1=O)c1cccs1 | -0.11
COC(=O)C(Cc1c[nH]c2ccccc12)NC(=O)OCC(C)C (stereo not given) | 0.31
CN(C)C(=O)Nc1cnccc1C(F)(F)F | 0.83
COc1ccc(C(=O)COC(=O)C2C3CCC(C3)C2C(=O)c2ccccc2)cc1 (stereo not given) | 1.1
O=c1sc2ccccc2c(NCc2ccccc2)c1[N+](=O)[O-] | 4.4*
CC1=CC(C)C2COC(c3ccccc3O)C1C2C (stereo not given) | 1.2
CCOC(=O)c1c(NC(=O)c2cccs2)sc(C)c1-c1ccccc1 | -1.9
CCN(CC)c1c([N+](=O)[O-])c(=O)sc2ccccc12 | -1.2
Cc1cc(C)nc(Nc2nc(-c3ccc(O)c(O)c3)cs2)n1 | 8.6*
Cc1ccc2[nH]c(=O)cc(C(=O)OCC(=O)c3ccc(Br)cc3)c2c1 | -0.05
SMILES | Dicer processing
CCCCOC(=O)C1=C(C)NC2=C(C(=O)CCC2)C1c1ccc(OC)c(OC)c1 (stereo not given) | -0.48
N#C/C(=N\Nc1ccc(F)cc1)S(=O)(=O)c1ccc(Cl)cc1 | 0.79
COC(=O)c1ccc(C2Nc3ccc4ncccc4c3C3=C2C(=O)CC(C)(C)C3)cc1 (stereo not given) | -0.06
CCOC(=O)C1=C(C)Nc2nc3ccccc3n2C1c1ccco1 (stereo not given) | -1.5
Cc1[nH]c2ccc(F)cc2c(=O)c1I | -1.1
O=C1CCCC2=C1C(c1ccncc1)n1nc(-c3cccc(Cl)c3)nc1N2 (stereo not given) | -0.3
Cc1nnc(Nc2cccc(Cl)c2C)s1 | 3.4*
CC1=C(C(=O)OC(C)C)C(c2ccccc2C)n2c(nc3ccccc32)N1 (stereo not given) | -2.5
Oc1ccc(Cl)c(C(c2c[nH]c3ccccc23)c2c[nH]c3ccccc23)c1 | 0.64
COC(=O)c1ccc(COC(=O)CCc2nc3ccccc3[nH]c2=O)cc1 | 2.7
CN(C(=O)Nc1ccc(Cl)cc1)C1CC2C=CC1C2 (stereo not given) | 2
Cn1c(-c2cccc(Br)c2)cnc1NCc1ccccc1 | 3.8*
CC(=O)NOC(=O)c1c(-c2c(Cl)cccc2Cl)noc1C | 0.86
COc1ccc(OCC(O)CNC(=O)Nc2ccc(OCc3ccccc3)cc2)cc1 (stereo not given) | -0.86
CCCc1cnc(N2CCN(S(=O)(=O)c3sc4ccc(Cl)cc4c3C)CC2)nc1 | -1.1
Cc1ccc(COC(CN2CCCCCC2)CN2CCCCCC2)cc1 | 2
CCOc1ccc(S(=O)(=O)N2c3ccc(C)cc3C(C)=CC2(C)C)cc1 | 3.5*
N#Cc1nc(COc2ccc(F)cc2)oc1NCc1cccnc1 | 1.5
COc1ccc(Nc2n[nH]c(N)n2)cc1 | 5.6*
O=C(COc1ccc(Cl)cc1Cl)NC1=NCCS1 | -1.2
O=C(NNC(=O)c1cc2ncc(C(F)(F)F)cc2s1)c1ccc(Cl)cc1 | 0.64
COC(=O)CN(c1nc(C)cc(OC)n1)S(=O)(=O)c1ccccc1 | 0.86
O=C(Nc1ncn[nH]1)c1cc2ccccc2o1 | 4.9*
CN(C)c1c(F)cc(C(N)=O)cc1F | 3.4*
CC1=C(C(=O)OC(C)C)C(c2sccc2C)n2c(nc3ccccc32)N1 (stereo not given) | 3.5*
SMILES | Dicer processing
COC(=O)c1scc(S(=O)(=O)Cc2ccco2)c1NN=C(C#N)C#N | 4.8*
CN1C(=O)C2(/C(=C(/O)c3ccc(Cl)cc3)C(=O)C(=O)N2CCCN2CCOCC2)c2ccccc21 (stereo not given) | 10
Cc1ccc(O)c(C(=O)NNC(=S)Nc2ccc(Cl)cc2)c1 | 5.4*
Clc1ccc2nc(NC3=NCN(Cc4ccccc4)CN3)oc2c1 | 1.2
O=C1c2ccccc2C2N1CCCN2S(=O)(=O)c1ccccc1 (stereo not given) | 0.92
FC(F)(F)c1cccc(Sc2nc(C(F)(F)F)nc3ccsc23)c1 | 0.34
C=CCN1C(=O)C(O)(CC(=O)c2cc(C)ccc2C)c2ccccc21 (stereo not given) | 9.4*
O=S(=O)(Nc1ccccc1Sc1nc2ccc(Cl)cc2s1)c1ccc2c(c1)CCO2 | -1.6
Cc1cc(C)c(C=C2C(=O)CCCC2=O)[nH]1 | -0.93
CCOC(=O)c1cnc2ccc(Br)cc2c1Nc1ccc(N(C)C)cc1 | 2.7
Cc1cc(Cl)cc2c1C(=O)/C(=C\c1ccccc1O)S2 | 5*
Cc1c(CCN2CCOCC2)c(N2CCOCC2)n2c(nc3ccccc32)c1C#N | -0.55
COCCOC(=O)C1=C(C)NC2=C(C(=O)CC(c3ccccc3)C2)C1c1ccc(OC(C)=O)cc1 (stereo not given) | 0.12
Cc1nc2c(cnn2-c2ccccc2)c(=O)n1-c1cccc2ccccc12 | 3.2*
O=C(CCSc1nnc(NC(=O)Cn2c(=O)sc3ccccc32)s1)Nc1ccccc1 | 2.3
CCN1C(=O)C2(/C(=C(/O)c3ccc(C)cc3)C(=O)C(=O)N2CCOC)c2ccccc21 (stereo not given) | 2.5
CCCCCc1ccc(S(=O)(=O)Nc2ncc(C)cc2Br)cc1 | -1.4
COC(=O)C1=C(C)NC2=C(C(=O)CCC2)C1c1ccccc1C (stereo not given) | 0.26
O=c1cc(-c2ccccc2)nc2cc(-c3cccs3)[nH]n12 | 3.1*
Cc1ccccc1OCc1nc(C#N)c(NCCCn2ccnc2)o1 | -0.23
NN1CC(=O)N(c2cccc(C(F)(F)F)c2)CC1=O | 1.2
O=c1[nH]c(=O)n(-c2ccccc2)c2c1CN(Cc1ccco1)CN2 | 0.98
CC1CN=C(c2ccccc2)c2ccccc2C(=O)O1 (stereo not given) | -0.71
CC(=O)c1ccc(C#CC(C)(C)O)s1 | -0.68
CC(C)(C)NC(=S)N/N=C\c1[nH]ncc1Cl | 5*
COc1ccc(C2NCCc3c2[nH]c2ccccc32)cc1 (stereo not given) | 0.11

Source: PubChem BioAssay
